# Source: PubChem BioAssay (NCI)
# Compounds without any hit were thinned out: in the full panel of roughly 79,000, 15% have a hit. A number with no mark means an inactive call. Active and inactive are the calls of the source. Rule as the data show it: active = growth inhibition above about 70%; inactive = the rest.
# Experiments:
# [1] = NCI Yeast Anticancer Drug Screen. Data for the rad50 strain (AID 155);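 also: 0% = growth of vehicle-only cultures of the same strain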; settings: S. cerevisiae rad50 strain growth inhibition; at 50.0 µM; stronger effect = higher value
# Outline: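 DNA repair mutant yeast, compound exposure, growth read-out; inhibition is taken relative to vehicle.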
# [2] = NCI Yeast Anticancer Drug Screen. Data for the mec2-1 strain (AID 157); settings: S. cerevisiae mec2-1 strain, at 50.0 µM, stronger effect = higher value
# Outline: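 Mutant yeast (mec2-1) grown with compound; growth inhibition relative to vehicle control reported.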
# [3] = NCI Yeast Anticancer Drug Screen. Data for the sgs1 mgt1 strain (AID 161);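 also: 0% = growth of cultures given vehicle only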; settings: S. cerevisiae sgs1 mgt1 strain, at 50.0 µM, stronger effect = higher value
# Outline: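 Percent growth inhibition was derived by comparing compound-exposed mutant yeast with vehicle-exposed cultures. The strain carries alterations in DNA damage repair.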
# [4] = NCI Yeast Anticancer Drug Screen. Data for the cln2 rad14 strain (AID 165);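 also: 0% = growth equal to vehicle treated cultures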; settings: S. cerevisiae cln2 rad14 strain, at 50.0 µM, stronger effect = higher value
# Outline: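 Readout is yeast growth inhibition versus vehicle-treated controls, using a strain with cln2 and rad14 alterations exposed to compound.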
# [5] = NCI Yeast Anticancer Drug Screen. Data for the bub3 strain (AID 167); settings: S. cerevisiae bub3 mutant strain, at 50.0 µM, stronger effect = higher value
# Outline: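 In this screen, a yeast mutant lacking normal mitotic checkpoint function is challenged with compound. Relative growth versus vehicle gives the inhibition value.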
# [6] = NCI Yeast Anticancer Drug Screen. Data for the mlh1 rad18 strain (AID 175); settings: S. cerevisiae mlh1 rad18 strain growth inhibition; at 50.0 µM; stronger effect = higher value
# Outline: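 Genetically defined yeast (DNA repair-deficient) exposed to compounds; growth inhibition determined relative to vehicle.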
SMILES,growth inhibition [1],growth inhibition [2],growth inhibition [3],growth inhibition [4],growth inhibition [5],growth inhibition [6]
CCOC(=O)C1=C(C)NC(=O)NC1c1cccs1 (stereo unspecified),-11.2%,-26.9%,-14.4%,5.5%,-14.2%,
O=C(/C(=N/O)c1ccccc1)c1ccccc1,7.4%,-21.6%,1.35%,-25.5%,4.85%,
COc1cc(OC)c2ccc(=O)oc2c1,27.2%,8.4%,16.1%,6.75%,,
O=C1N(C[P+](c2ccccc2)(c2ccccc2)c2ccccc2)CCCN1C[P+](c1ccccc1)(c1ccccc1)c1ccccc1,17.4%,7.4%,3.55%,14.9%,15.1%,
O=c1cc(-c2ccccc2)[nH]c2c1CCCC2,-17.8%,-21.4%,-12.2%,-23.8%,0.95%,
C=CCNc1nnc(C)s1,14.9%,19.7%,-21.6%,-16.2%,-15%,-5.35%
S=C(Nc1ccccc1)N1CCCCC1,-2.8%,1.25%,-10.2%,-39.3%,2.4%,
O=C(O)CCC(=O)OC(C1CO1)C(OC(=O)CCC(=O)O)C1CO1 (stereo unspecified),-0.85%,-16.5%,-7.3%,3.3%,-11.6%,-44.7%
OCc1ccc(-c2ccc(-c3ccc(CO)s3)o2)s1,31.1%,3.55%,39.9%,31.9%,25.3%,
CC(=O)OC1CC2C(C)(C)OC3CC(=O)OCC32C2CCC3(C)C(=CCC3c3ccoc3)C12C (stereo unspecified),6.45%,-5.7%,-26.6%,17.8%,-10.3%,
Cc1ccc(N)cc1[N+](=O)[O-],11.8%,2%,6.2%,18.2%,15.4%,
CCCCNC(=O)C(=O)NCCCC,10.8%,7.2%,4.6%,28.6%,7%,1.75%
O=C(O)c1cccc([N+](=O)[O-])c1O,-41.4%,1.35%,8.95%,,,
CCCCCCCCO,12.1%,17.2%,2.25%,5.5%,-20.4%,
Cc1ccc(C(=O)NC2c3ccccc3Oc3ccccc32)cc1,-0.25%,-7.7%,4.65%,-12%,,
O=c1[nH][nH]c(=O)c2cc([N+](=O)[O-])ccc12,32.9%,11.6%,1.7%,-67.7%,-15%,
O=C(CCNNC(=O)c1ccncc1)NCc1ccccc1,8.25%,11.6%,11.9%,-46%,-9.8%,
O=c1cc2oc3cc(O)c(O)cc3c(-c3ccccc3O)c-2cc1O,26.1%,2.25%,44.9%,32.3%,41%,
Cc1cc(Cc2cc(C)c(N)cc2N)c(N)cc1N,-1.6%,-49.4%,-23.9%,15.2%,-2.25%,
CCN(CC)C(=O)/C=C(/C)c1ccccc1,-12.6%,-2.65%,-22.2%,-6.95%,4.25%,
N#CSc1cc(S(N)(=O)=O)ccc1N,5.65%,-10.2%,4.05%,-5.35%,-1%,
CC1(C)/C(=C\CO)C2CCC1C2 (stereo unspecified),12.7%,0.05%,1.95%,-4.95%,-2.65%,
O=C(NCc1ccco1)Nc1c(Cl)cc(Cl)cc1Cl,-3.1%,-26.1%,-2.85%,2.65%,-13.4%,
O=C(N/N=C\c1cc(Br)cc(Br)c1O)N/N=C/c1cc(Br)cc(Br)c1O,41.4%,10.2%,43%,21.9%,39%,

SMILES,growth inhibition [1],growth inhibition [2],growth inhibition [3],growth inhibition [4],growth inhibition [5],growth inhibition [6]
Cc1ccccc1C1N=C2Oc3ccccc3C=C2C(=O)N1 (stereo unspecified),10.7%,-11.8%,0.6%,-9.55%,-17.4%,
O=[N+]([O-])c1cccc(C(F)(F)F)c1,-3.9%,-12.1%,-9.1%,-23.9%,34.3%,
CC1CCC2C(C)(C)C3CC12CC1OC13C (stereo unspecified),-17.4%,-30.4%,0.7%,4.95%,0.65%,
O=[N+]([O-])c1ccc(-c2noc(-c3cccs3)n2)cc1,-3.2%,-31.9%,13.4%,15%,10.7%,-11.8%
Cc1cc(=O)cc(C)n1-c1ccccc1,11.9%,-5.75%,-15.4%,0.25%,12.1%,19.2%
O=C(Cc1nc2ccc([N+](=O)[O-])cc2nc1CC(=O)c1ccccc1)c1ccccc1,-2.4%,9.35%,-10.5%,2.75%,13.2%,
CC(=O)N(C)c1ccc([N+](=O)[O-])cc1,21.8%,-5.6%,21.2%,26.2%,24.4%,
O=[N+]([O-])c1ccc(N=Nc2ccc(O)c3ccccc23)cc1,13.3%,1.45%,21.9%,16.6%,-25.2%,
Cc1cc(C(O)(c2ccc(Nc3ccccc3)cc2)c2ccc(Nc3ccc(S(=O)(=O)O)cc3)cc2)ccc1N (stereo unspecified),-44.5%,-46%,-9.6%,-16.1%,-36.6%,
COc1ccccc1C1OC2=Nc3cc(C)c(C)cc3NC2C1=O (stereo unspecified),11.1%,-9.95%,-1.95%,-9.25%,-21.1%,
Brc1cnc2ccccc2c1,12.8%,9.05%,26.7%,-7.65%,-2.55%,22.2%
CC1(O)OC(COc2ccc(Cl)cc2)COC1O (stereo unspecified),0.55%,-8.65%,4.7%,8.55%,-9.7%,
CCc1nc(N)nc(N)c1-c1ccc(Cl)cc1,-9.9%,2.9%,-4.45%,-42.5%,-14%,
COC(=O)C(O)c1ccccc1 (stereo unspecified),21.4%,11.3%,5.55%,23.7%,11.1%,
CC(=O)OC(OC(C)=O)C1CCCO1 (stereo unspecified),-5.75%,-21.6%,-2.1%,17.1%,-2.95%,1.1%
COc1cc(C(=O)N/N=C/c2cccc([N+](=O)[O-])c2)cc(OC)c1OC,-5.5%,-13.4%,-41.9%,24.4%,-39.2%,-64.5%
Nc1ncnc2c1nc(N)n2C1OC(CO)C(O)C1O (stereo unspecified),-2.6%,-17.9%,0.4%,-23.4%,15.3%,0%
CO[C@H]1C[C@@H]2CC[C@@H](C)[C@@](O)(O2)C(=O)C(=O)N2CCCC[C@H]2C(=O)O[C@H]([C@H](C)C[C@@H]2CC[C@@H](O)[C@H](OC)C2)CC(=O)[C@H](C)C=C(C)[C@@H](O)[C@@H](OC)C(=O)[C@H](C)C[C@H](C)/C=C/C=C/C=C1C,88.8% (active),91.2% (active),89.8% (active),85.2% (active),89.1% (active),89.4% (active)
CCOC(=O)C(CCC(C)C)C(=O)OCC,-7.55%,7.85%,-9.65%,-53.4%,4.6%,2.6%
COC(=O)c1cc(-c2ccc(Cl)c(Cl)c2)[nH]c(=O)c1C#N,-16.9%,-18.9%,-27.9%,21.7%,-21.9%,18.6%
Cc1ccc(CCCC(=O)O)c(C)c1,6.5%,-0.25%,22.1%,1.45%,28.9%,45.6%
CCCC[P+](c1ccccc1)(c1ccccc1)c1ccccc1,45.5%,40%,48.4%,37.2%,33.1%,65.2%
CCN(CC)c1ccc2nc3ccc(=[N+](CC)CC)cc-3oc2c1,-213%,-192%,-187%,-165%,-246%,-258%
